The structures appear in SMILES notation. Counter-ions that a name gives are not always drawn. ± gives the standard deviation.

This test relates to THP-1. As to the kind of experiment: THP-1 cell loss relative to DMSO control; higher = more host cell loss (toxicity); extreme values may be limits of the assay. The following applies: 10 µM; 4 days; infection: M. tuberculosis H37Rv. As for the experimental part:
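OICR kinase inhibitor library screened in duplicate at 10 uM against M. tuberculosis-infected THP-1 macrophages, 4 days at 37 C. THP-1 cell loss (cytotoxicity or loss of adherence) was quantified from Hoechst-stained nuclei counts by high-content imaging and normalised to the 1% DMSO control; 100 = complete loss of host cells.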
For the compound `CN(C)c1ccc(/C=C2/C(=O)Nc3ccccc32)cc1`, the THP-1 cell loss was determined as 20.5 ± 18%. Regarding `NCC(=O)Nc1ccc(-n2nc(C(F)(F)F)cc2-c2ccc3c(ccc4ccccc43)c2)cc1`, the THP-1 cell loss was found to be 33.1 ± 2.5%.

The compound `CC[C@H](CO)Nc1nc(NCc2ccccc2)c2ncn(C(C)C)c2n1` [Roscovitine] gave a THP-1 cell loss of 53.5 ± 2.5%. Compound `Cc1[nH]c(/C=C2\C(=O)Nc3ccc(S(=O)(=O)Cc4c(Cl)cccc4Cl)cc32)c(C)c1C(=O)N1CCC[C@@H]1CN1CCCC1` showed a THP-1 cell loss of 19.1 ± 12%.

On to `Cc1ccc(NC2=CC(=O)c3sc(C)nc3C2=O)cc1` [Ryuvidine], for which the THP-1 cell loss came out at 100%.

The compound `O=C(NOCC1CC1)c1ccc(F)c(F)c1Nc1ccc(I)cc1Cl` registered a THP-1 cell loss of 100%. In turn, `NC(=O)c1ccc(N(C(N)=O)c2c(F)cccc2F)nc1-c1ccc(F)cc1F` came in with a THP-1 cell loss of 10.1 ± 4.9%. In turn, `COc1cc(SC)ccc1C(=O)N1CCC(Cc2ccccc2)CC1` yielded a THP-1 cell loss of 0.379 ± 0.54%. Consider `COc1cccc2cc(-c3nc([C@H]4CC[C@H](C(=O)O)CC4)n4ncnc(N)c34)[nH]c12` [OSI-027 hydrochloride], for which the THP-1 cell loss amounted to 51.2 ± 4.5%.

Regarding `CN(c1ccccc1CNc1nc(Nc2ccc3c(c2)CC(=O)N3)ncc1C(F)(F)F)S(C)(=O)=O`, the THP-1 cell loss was 100%.

In the case of `C[C@@H]1CN(CC(=O)Nc2ccc3c(c2)Cc2cccc(-c4cc(=O)cc(N5CCOCC5)o4)c2S3)C[C@H](C)O1`, the THP-1 cell loss turned out to be 100%. For `Cc1cc(Nc2cc(N3CCN(C)CC3)nc(Sc3ccc(NC(=O)C4CC4)cc3)n2)n[nH]1`, the THP-1 cell loss was 22.3 ± 16%. The compound `CN(C)CCCn1cc(C2=C(c3c[nH]c4ccccc34)C(=O)NC2=O)c2ccccc21` [Bisindolylmaleimide I hydrochloride] registered a THP-1 cell loss of 100%. The same measure for `O=C(NC(NC(=S)Nc1ccc(F)c([N+](=O)[O-])c1)C(Cl)(Cl)Cl)C(c1ccccc1)c1ccccc1` (stereo unspecified): 100%; for `O=C1Cc2c([nH]c3ccc(Br)cc23)-c2ccccc2N1` [Kenpaullone]: 100%. On to `CN(C)CCOc1cc(-c2cn[nH]c2)ccc1NC(=O)C1COc2ccccc2O1` (stereo unspecified), for which the THP-1 cell loss is 0%. Regarding `Nc1nc(Nc2ccc(S(N)(=O)=O)cc2)nn1C(=O)c1c(F)cccc1F`, the THP-1 cell loss stood at 100%. For the compound `N#CCc1ccc(Nc2nc(Nc3cc(C4CCC4)[nH]n3)c3ccccc3n2)cc1`, the THP-1 cell loss turned out to be 100%.

Compound `CC(C)CC(=O)Nc1n[nH]c2c1CN(C(=O)C1CCN(C)CC1)C2(C)C` registered a THP-1 cell loss of 100%. Next, `Cc1cc(Nc2cc(CN3CCOCC3)c3nc(C)c(Cc4ccc(Cl)cc4F)n3n2)n[nH]1`: 100%; `CNc1nccc(-c2cccnc2Oc2cc(C(=O)Nc3cccc(C(F)(F)F)c3)ccc2C)n1`: 100%.

Source of the values: the supplement of paper PMC7530171.
